This passage reports GI50 results from ChEMBL document CHEMBL1201862, “PubChem BioAssay data set” (2004).

The campaign covered roughly 56,000 sequences. About 2,900 (5.2%) were called active. No stated cut-off is given here; in the data, active = GI50 up to about 1.1 µM and inactive = higher. A selection follows. Measured potencies and affinities stand elsewhere.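 Cultured in 96-well plates, cells were exposed to test compound for 48 hours across five concentrations. GI50 marks 50% less growth.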 Some results are limits rather than exact numbers.

The subject of the assay is SK-OV-3. Kind of assay: NCI tumour cell line growth inhibition, 48 h.
Substance “[Bis(aminomethyl)tetramethylenesilane]tetrachloropaltinum(IV), CHEMBL2146189” showed a GI50 of 6.97 µM.

“cis-Bis[[(trimethylsilyl)methyl]amino]tetrachloroplatinum(IV), CHEMBL2146191” came in with a GI50 of 17.6 µM.

Substance “[Bis(aminomethyl)ethylmethylsilane]tetrachloroplatinum(IV), CHEMBL2146192” displayed a GI50 of 13.1 µM.

In turn, CISPLATIN, CHEMBL11359 registered a GI50 of 5.35 µM.

Consider “[Bis(aminomethyl)dimethylsilane]dichloroplatinum (II), CHEMBL2146201”, for which the GI50 was > 100 µM.

Substance “mu-(1,7-nanodiamine-N,N')bis-(cis-aminedichloroplatimum (II)), CHEMBL2146215” returned a GI50 of 64.9 µM.

With “[Bis(aminomethyl)pentamethylenesilane]tetrachloropaltinum(IV), CHEMBL2146204”, the GI50 is 4.5 µM.

With “[Bis(aminomethyl)dimethylsilane]tetrachloroplatinum(IV), CHEMBL2146190”, the GI50 was 12.8 µM.

“[Bis(aminomethyl)pentamethylenesilane]dichloropaltinum(II), CHEMBL2146202” returned a GI50 of 5.12 µM.

In the case of “[Bis(aminomethyl)diethylsilane]tetrachloroplatinum(IV), CHEMBL2146203”, the GI50 worked out at 1.69 µM.

For “[Bis(aminomethyl)tetramethylenesilane]dichloropaltinum(II), CHEMBL2146205”, the GI50 is 26.2 µM.
